PubChem BioAssay AID463173 (ICCB-Longwood Screening Facility, Harvard Medical School, 2010)
In all, about 52,000 compounds went through this assay and about 4,300 (8.3%) were called active. No stated cut-off is given here; in the data, active means survival mostly below about 52% (no sharp cut-off); inactive means mostly above about 56%. What follows is part of a selection rich in actives, with near analogues and random picks from the rest.

System: DeltatarO mutant
Assay: growth inhibition of S. aureus wild type versus tarO mutant, primary screen, teichoic acid synthesis inhibitors, RN4220, OD600 (AID 463173)
Conditions: OD600, 18 h, hits give low values, screened at 18.75 µg/mL (by protocol)

| Compound | survival |
| --- | --- |
| Cc1c(CNCc2ccc(Cl)cc2)c(C(=O)O)c(C)n1Cc1ccc(F)cc1 | 77% (inactive) |
| COc1ccccc1CNC(=O)CCCc1nnc2n(CC(C)C)c(=O)c3sccc3n12 | 95% (inactive) |
| CC1CCCCN1C(=O)c1cccc(C(=O)N2CCCCC2C)c1 (configuration not stated) | 80% (inactive) |
| Oc1c(Br)cc(Br)cc1-c1nc2ccccc2s1 | 126% (inactive) |
| Cc1ccn2c(c1)nc(=O)c1cc(S(=O)(=O)N3CCC(C)CC3)c(Cl)cc12 | 87% (inactive) |
| CCN1C(C(=O)c2ccccc2)=C(OC(=O)c2ccc(Cl)cc2)c2ccccc2S1(=O)=O | 50% (inactive) |
| COc1ccc(-n2c(=O)c3c4c(sc3n3c(SCCC(C)C)nnc23)COC(C(C)C)C4)cc1 (configuration not stated) | 59% (inactive) |
| Cc1c(C(=O)N2CCCCC2)c(S(=O)(=O)NCc2ccc(N(C)C)cc2)c(C)n1C | 120% (inactive) |
| COc1ccc(C(=O)NCC(c2ccco2)S(=O)(=O)c2cccs2)cc1 (configuration not stated) | 100% (inactive) |
| CC(=O)c1cc(-c2ccc(F)cc2)n(CCC(=O)NCc2ccccc2C)c1C | 81% (inactive) |
| CC(C)c1ccc(Nc2c(-c3ccc(N(C)C)cc3)nc3cnccn23)cc1 | 43% (active) |
| CSc1ncc(Cl)c(C(=O)Nc2nc3ccc(F)cc3s2)n1 | 98% (inactive) |
| COc1cccc(C(C(=O)NCc2ccccc2)N(C(=O)Cn2nnc3ccccc32)c2cccc(C(C)=O)c2)c1 (configuration not stated) | 44% (active) |
| COc1cc(-c2ccno2)ccc1S(=O)(=O)N1CCN(c2ccccc2)CC1 | 72% (inactive) |
| O=S(=O)(NCCc1csc2nc(-c3ccccc3)nn12)c1cccs1 | 72% (inactive) |
| Cc1ccccc1Nc1sc(C(=O)c2ccccc2)c(N)c1S(C)(=O)=O | 99% (inactive) |
| COc1ccc(-c2c(C)nn3c(C(F)(F)F)cc(-c4ccccc4)nc23)cc1 | 62% (inactive) |
| Cc1ccc2c(Sc3ccccc3)c(C(=O)NCc3ccccc3F)[nH]c2c1 | 90% (inactive) |
| Cc1ccc(OCC(=O)Nc2nc(-c3ccc(Br)cc3)ns2)cc1 | 72% (inactive) |
| COC(=O)c1cccc(NC(=O)c2nsc3ccccc23)c1 | -1% (active) |
| Cc1nc2cc(-c3ccccc3)nn2c(C)c1CCC(=O)Nc1ccc(F)cc1F | 61% (inactive) |
| Cc1ccc(OCC(=O)Nc2cccc(-c3nc4ccccc4o3)c2C)cc1C | 55% (active) |
| Cc1cc(-c2ccccc2)n2nc(-c3cccc(Br)c3)cc2n1 | 14% (active) |

| Compound | survival |
| --- | --- |
| Cc1ccc(Nc2c(-c3c[nH]c4ccccc34)nc3cc(C)ccn23)cc1 | 80% (active) |
| COc1ccc(CNC(=O)CN(c2cc(C)cc(C)c2)S(=O)(=O)c2c(C)[nH]c(=O)[nH]c2=O)cc1 | 86% (inactive) |
| O=C(c1ccc2c(c1)N(Cc1ccc(F)cc1)C(=O)c1ccccc1S2(=O)=O)N1CCN(Cc2ccccc2)CC1 | 72% (inactive) |
| CCOc1ccc(-n2cc(-c3ccccc3)c3c(NCc4ccc(F)cc4)ncnc32)cc1 | 95% (inactive) |
| COc1ccc(CC(=O)NC2CC(=O)N(c3ccc(C)c(C)c3)C2)cc1OC (configuration not stated) | 63% (inactive) |
| O=C(CN1CCN(C2CCCCC2)C(=O)C1=O)Nc1ccc(Cl)cc1 | 86% (inactive) |
| COc1cc(OC)cc(C(=O)Nc2cc(NC(=O)c3ccco3)ccc2OC)c1 | 83% (inactive) |
| Cc1ccc(C#N)c(SCC(=O)O)n1 | 91% (inactive) |
| CCOC(=O)COc1ccc(F)cc1C(=O)c1ccn2nc(-c3ccc(C)cc3)cc2n1 | 80% (inactive) |
| COC(=O)c1ccc(NC(=O)CN(CCc2ccccc2)S(=O)(=O)c2ccc(OC)cc2)cc1 | 69% (inactive) |
| CC(C)c1ccc(NC(=O)Nc2csc3c2CCCC3)cc1 | 13% (active) |
| O=C(Nc1cccc2cccnc12)c1cccc2c(Br)cccc12 | 70% (inactive) |
| CCN(CC)CCCNC(=O)CN1N=C(c2ccccc2)CCC1=O | 87% (inactive) |
| CCc1ccccc1NC(=O)CSc1nnc(COc2ccccc2Cl)o1 | 66% (inactive) |
| CC(C)(C)C(=O)N1c2ccccc2CCc2ccccc21 | 84% (inactive) |
| COc1ccc(NC(=O)CCCS(=O)(=O)c2nc(-c3ccccc3OC)cc(C(F)(F)F)n2)c(OC)c1 | 46% (active) |
| Cc1cccc(NC(=O)Cn2c(SCC(=O)NCc3ccccc3)nc3ccccc32)c1C | 119% (inactive) |
| CCc1ccc(CNC(=O)CN2C(=O)c3cccnc3Oc3ccc(C)cc32)cc1 | 72% (inactive) |
| Cc1ccccc1Nc1sc(C(=O)c2ccccc2)c(N)c1C(=O)NCc1ccc(Cl)cc1 | 100% (inactive) |
| COc1ccccc1N1CCN(S(=O)(=O)c2ccc(F)c(C(=O)Nc3ccc(C)c(F)c3)c2)CC1 | 93% (inactive) |
| Cc1ccc(S(=O)(=O)NCC2CCC(C(=O)NCCc3ccccc3)CC2)cc1 (configuration not stated) | 81% (inactive) |
| CCOc1ccc(CNCCCSc2nnnn2C)cc1OC | 74% (inactive) |
| CCNC(=O)CC1C(=O)N(c2ccccc2)C(=O)N1Cc1ccc(F)cc1 (configuration not stated) | 74% (inactive) |

| Compound | survival |
| --- | --- |
| CCOc1ccccc1NC(=O)c1c(NC(=O)Cc2ccc(OC)cc2)sc2c1CCC2 | 61% (inactive) |
| CCOC(=O)N1CCC(NC(=O)c2cnn(-c3ccc(OC)cc3)c2C2CCN(C(=O)OC(C)(C)C)CC2)CC1 | 84% (inactive) |
| CCCCSc1nc(-c2ccc(OC)cc2)ccc1C#N | 52% (inactive) |
| COc1cc(NC(=O)Nc2cccc(-c3noc(C)n3)c2)cc(OC)c1OC | 128% (inactive) |
| COc1ccc(CNC(=O)c2cc(-c3cccc(Cl)c3)on2)cc1 | 49% (inactive) |
| Cc1oc(-c2cccc(Cl)c2)nc1CN1CCCC(C(=O)NCc2ccc(F)cc2)C1 (configuration not stated) | 52% (inactive) |
| O=C(Nc1ccc(F)cc1)N1CCCC(c2nc3c(nnn3Cc3ccccc3Cl)c(=O)[nH]2)C1 (configuration not stated) | 88% (inactive) |
| CCN1CCN(c2c(S(=O)(=O)c3ccccc3)cnc3ccc(Cl)cc23)CC1 | 124% (inactive) |
| Cc1nn(-c2nc(-c3ccc(F)cc3)cc(C(F)(F)F)n2)c(C)c1Cl | 5% (active) |
| COc1ccc(CNCCC(c2ccc3c(c2)OCO3)c2ccccc2OC)cc1 (configuration not stated) | 1% (active) |
| COc1ccc(Br)cc1CNC(=O)C(C)n1nc(C)n2c(cc3occc32)c1=O (configuration not stated) | 46% (active) |
| COC(=O)c1cc2oc(C)cc2n1Cc1ccc(C)cc1 | 69% (inactive) |
| O=C(NCCc1ccccc1)c1ccc(Cn2c(SCc3ccc(F)cc3)nc3cccnc32)cc1 | 95% (inactive) |
| Cc1ccc(S(=O)(=O)Nc2cc3c(cc2NCc2ccccc2)n(C)c(=O)n3C)cc1 | 73% (inactive) |
| Cc1ccc(Cl)cc1N1CCN(CCCNC(=O)c2ccc3nc(N4CCCCC4)sc3c2)CC1 | 77% (inactive) |
| CCC(Oc1ccc(F)cc1)C(=O)Nc1cc(-c2ccc(C)cc2)no1 (configuration not stated) | 54% (inactive) |
| Cc1ccc(C(=O)Nc2nnc(S(=O)(=O)N3CCCCCC3)s2)cc1 | 79% (inactive) |
| COc1cccc(OCc2nc3ccccc3n2CCOc2cccc(C)c2)c1 | 44% (active) |
| CC(C)c1ccc(NC(=O)CCn2c(=O)c3cccn3c3ccccc32)cc1 | 57% (inactive) |
| CCOC(=O)c1cnc2c(ccc3ccccc32)c1Nc1ccc(Cl)cc1 | 23% (active) |
| CC(=O)c1cccc(NC(=O)c2ccc(-n3c(C)nnc3C)cc2)c1 | 70% (inactive) |
